# Reference: PubChem BioAssay AID743419 (Vanderbilt Specialized Chemistry Center, 2014)
# Target: Metabotropic glutamate receptor 5 (Homo sapiens) (UniProt P41594)
# Assay: mGlu5 glutamate response modulation at 10 µM, profiling panel, selectivity assay for mGlu8/mGlu7 PAM project, cell-based, calcium fluorescence, glutamate curve fold shift (AID 743419)
# Conditions: mGlu5 cells, Fluo-4 calcium, glutamate CRC shift, glutamate EC50 fold shift, stronger effect = higher value
# Chain of Metabotropic glutamate receptor 5 (Homo sapiens) (P41594 whole entry, looked up): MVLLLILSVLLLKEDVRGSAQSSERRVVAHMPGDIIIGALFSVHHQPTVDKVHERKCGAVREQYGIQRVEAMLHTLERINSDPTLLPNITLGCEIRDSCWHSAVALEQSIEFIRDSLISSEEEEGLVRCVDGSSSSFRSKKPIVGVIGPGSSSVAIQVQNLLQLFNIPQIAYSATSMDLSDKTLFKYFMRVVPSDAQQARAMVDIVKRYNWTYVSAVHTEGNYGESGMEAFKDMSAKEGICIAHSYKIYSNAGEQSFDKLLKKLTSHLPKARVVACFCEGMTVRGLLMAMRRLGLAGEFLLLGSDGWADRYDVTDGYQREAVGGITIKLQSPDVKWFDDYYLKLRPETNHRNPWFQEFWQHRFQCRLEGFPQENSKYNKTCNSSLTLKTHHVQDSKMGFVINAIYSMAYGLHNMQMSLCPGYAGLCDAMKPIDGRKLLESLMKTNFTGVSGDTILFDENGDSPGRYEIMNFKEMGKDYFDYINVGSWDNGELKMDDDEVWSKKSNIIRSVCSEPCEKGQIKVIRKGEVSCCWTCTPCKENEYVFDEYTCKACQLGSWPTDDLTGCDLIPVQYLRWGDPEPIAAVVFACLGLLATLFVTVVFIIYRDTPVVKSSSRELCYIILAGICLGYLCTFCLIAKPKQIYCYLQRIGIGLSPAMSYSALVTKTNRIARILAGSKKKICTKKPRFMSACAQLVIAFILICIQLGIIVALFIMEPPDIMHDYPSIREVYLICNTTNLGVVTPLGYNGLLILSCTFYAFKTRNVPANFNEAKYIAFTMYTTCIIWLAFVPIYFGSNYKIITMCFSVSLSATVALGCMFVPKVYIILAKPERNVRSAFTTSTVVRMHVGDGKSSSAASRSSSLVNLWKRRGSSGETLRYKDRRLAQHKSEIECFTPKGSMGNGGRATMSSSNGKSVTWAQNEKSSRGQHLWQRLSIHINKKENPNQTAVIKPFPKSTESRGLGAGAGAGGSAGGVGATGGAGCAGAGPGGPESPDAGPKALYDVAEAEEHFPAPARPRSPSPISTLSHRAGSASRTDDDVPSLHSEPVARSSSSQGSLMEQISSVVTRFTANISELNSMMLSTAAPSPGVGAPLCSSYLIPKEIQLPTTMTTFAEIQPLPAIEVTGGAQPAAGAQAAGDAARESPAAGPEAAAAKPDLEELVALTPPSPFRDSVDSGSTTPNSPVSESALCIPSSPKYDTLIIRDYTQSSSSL
compound,measurement,value
COC(=O)c1ccc(-n2c(C)cc(C(=O)CSc3ccc(NC(C)=O)cc3)c2C)cc1,fold shift,1.45
